Results: ChEMBL document CHEMBL3988442, “University of Dundee, Small-Polar-MMV Screening Library” (2021)

How the values were obtained:
[1] = target: T1, Aspartate--tRNA(Asp/Asn) ligase (Mycobacterium tuberculosis (strain ATCC 25618 / H37Rv)) (UniProt P9WFW3); assay: Assay for Asp RNA synthetase-1 from Mycobacterium tuberculosis; type: functional; parameters: scale not given: direction of the effect not stated beside the values; conditions: 30 µM; note: in the data most compounds retested in dose-response had high values
T1 sequence (whole entry): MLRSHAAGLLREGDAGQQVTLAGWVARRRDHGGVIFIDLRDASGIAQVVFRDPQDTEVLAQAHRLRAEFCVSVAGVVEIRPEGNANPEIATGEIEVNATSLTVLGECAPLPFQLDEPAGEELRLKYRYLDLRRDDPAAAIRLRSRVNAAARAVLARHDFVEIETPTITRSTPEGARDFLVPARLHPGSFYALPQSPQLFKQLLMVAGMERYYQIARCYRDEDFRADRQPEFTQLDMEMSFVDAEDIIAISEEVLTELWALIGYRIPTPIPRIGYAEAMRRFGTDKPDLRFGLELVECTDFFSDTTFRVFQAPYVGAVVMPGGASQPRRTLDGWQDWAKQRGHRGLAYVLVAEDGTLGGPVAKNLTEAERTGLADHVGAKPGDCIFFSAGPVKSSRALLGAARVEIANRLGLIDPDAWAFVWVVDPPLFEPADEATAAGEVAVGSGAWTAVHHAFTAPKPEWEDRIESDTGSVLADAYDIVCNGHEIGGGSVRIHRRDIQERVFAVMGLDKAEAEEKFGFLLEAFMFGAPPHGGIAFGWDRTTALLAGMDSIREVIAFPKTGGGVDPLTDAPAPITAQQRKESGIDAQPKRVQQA

[2] = target: Shiga toxin 2 (Escherichia coli O157:H7) (UniProt P09385+P09386); assay: E. coli 0.157:H7 Shiga Toxin SOP - stx2 screening assay; type: functional; parameters: scale not given: direction of the effect not stated beside the values; conditions: 30 µM

Compound | Percent Effect [1] | Percent Effect [2]
Cc1ccc(C(=O)N2CCCC2c2nnc3n2CCCCC3)o1 (centres undefined) | -0.223% | -7.29%
Cc1cccnc1CNc1cc(N2CCCC2CO)ncn1 (centres undefined) | -4.52% | -6.27%
CC(C)(C)c1nnc(CN2CCN(CC(O)c3ccccc3)CC2)o1 (centres undefined) | -8.31% | 10.2%
Cc1ccc2cnn(CCC(=O)NCc3c(C)nn(C)c3C)c2c1 | 8.17% | -18.4%
O=C(c1cccc(NCCO)c1)N1CCOCC1 | 7.13% | -69.6%
O=S(=O)(Nc1cnn(C2CCOCC2)c1)c1ccc2c(c1)CCO2 | 0.452% | -15.1%
COc1ccc(CNC(=O)NC2CCC(O)CC2)c(C(F)(F)F)c1 (centres undefined) | 2.84% | 3.3%
CCC(=O)N(C)CC(=O)Nc1ccc(Br)cn1 | -3.04% | -18.8%
CC(N(C)Cc1nc2c(cnn2C)c(=O)[nH]1)C(C)(C)C (centres undefined) | 5.45% | 28.9%
Cc1ccccc1C(=O)N1CCC(n2nnc3cc(F)ccc32)CC1 | -5.01% | -1.06%
Cc1nc(N(C)C)nc2c1COCC21CCN(C(=O)NC(C)C)C1 (centres undefined) | 2.63% | -1.42%
COc1ccccc1OCCC(=O)N1CCCC1Cn1cc(C)cn1 (centres undefined) | -0.922% | 29.9%
COC(=O)c1ccc(N2CCN(CCC#N)C(C)C2)cc1 (centres undefined) | 2.13% | 37.7%
CCc1noc(C2CCN(C(=O)CCn3nc(C)cc3C)CC2)n1 | 8.14% | -32.8%
COc1ccc(CNC2CCN(CCc3ccncc3)CC2)cc1O | 5.98% | -49.6%
c1ncn(CC2CN(Cc3csc(C4CCCC4)n3)CCO2)n1 (centres undefined) | -2.81% | 13.4%
O=C1CCC2(CCN(c3ncc(F)cn3)CC2)N1CCN1CCCC1 | 1.53% | -1.87%
